Screen size: about 68,000 compounds; about 2,700 (4%) showed an effect of 50% or more. The full list was thinned out, with strong results kept by preference.

The subject of this assay is Plasmodium berghei. Nature of the assay: Screen against P. berghei liver stage (PbLuc), transformed with Luciferase, at 2uM. It is filed as functional, HepG2. The following applies: tested at 2 uM.
For `CN(Cc1ccncc1)C1CC2(CCN(c3ncccn3)CC2)C1`, the INHIBITION was 36.48%.
The same measure for `Cc1cnc(CNC(=O)[C@@]23CCO[C@@H]2CCNC3)cn1`: 62.6%.
Turning to `COc1cccc(-c2noc(C3CCN(Cc4ccncc4)C3)n2)c1` (centres undefined), the INHIBITION is -22.79%.
As to `Cc1nn(C)c(N(C)C)c1CNCc1cccnc1OC(C)C`, the INHIBITION was determined as 53.98%.
The same measure for `COCCN(Cc1ccc(C)o1)C(=O)Nc1nnc(C(F)F)s1`: -44.8%; for `CC(C)c1nc(CN2CCCC2Cn2cccn2)no1` (centres undefined): -97.56%; for `COc1ccccc1OCC(=O)NCC(O)(c1ccccc1)C1CC1` (centres undefined): 22.75%.
Take `C/C(NC(=O)c1ccccn1)=C1\C(=O)C[C@@H]2[C@H]1C2(C)C`: the INHIBITION is listed as 52.74%.
For `Cc1cc(C)c2ncn(CCOCCO)c(=O)c2c1`, the INHIBITION is 24.55%.
Take `Cc1cnc2c(S(=O)(=O)NCC3CCOC3)cccc2c1` (centres undefined): the INHIBITION is listed as 1.61%.
As to `Cc1nc(C2CCCN(C(=O)c3ccc(S(C)(=O)=O)cc3)C2)no1` (centres undefined), the INHIBITION is on record as -6.56%.
`CCS(=O)(=O)NCc1cc(Br)c(OC)c(OC)c1`: the INHIBITION amounted to 68.69%.
On to `O=C1COC2(CCN(Cc3cccs3)CC2)CN1c1cncnc1`, for which the INHIBITION is listed as 25.58%.
For the compound `O=C(C1CCCN(CCc2ccc3c(c2)CCO3)C1)N1CCCC1` (centres undefined), the INHIBITION came out at -0.62%.
The same measure for `CC(C)c1noc(CCCC(=O)N2CCN(C)CC2c2ccccc2)n1` (centres undefined): 14.63%.
`Fc1cccc(C2(CNC3CCOC4(CCOCC4)C3)CCOCC2)c1` (centres undefined): the INHIBITION is on record as -8.87%.
Regarding `COc1nc2c(cc1C(=O)N1C[C@H](N)C[C@H]1C(=O)NC(C)C)CCC2`, the INHIBITION is given as 43.8%.
The same measure for `COC[C@@H]1CCC[C@@]12CN(Cc1ccco1)CCO2`: 18.4%.
`O=C1NCCCCC1Sc1nnc(N2CCCC2)n1C1CC1` (centres undefined): the INHIBITION stood at -20.55%.
On to `Cc1cccc(CN2C[C@@H]3COC[C@]3(CNC(=O)c3cccn3C)C2)n1`, for which the INHIBITION is listed as -26.91%.
Take `Cc1noc(-c2ccc(N3CCCC(C(=O)N4CCSCC4)C3)nc2)n1` (centres undefined): the INHIBITION came to -13.24%.
Take `CC(CNC(=O)N1CCNC(=O)CC1)Cc1cccs1` (centres undefined): the INHIBITION turned out to be 57.59%.
For the compound `Cn1ccc(C(=O)N2CCCC2c2cc[nH]n2)n1` (centres undefined), the INHIBITION is 16.43%.
In the case of `CCN(C)S(=O)(=O)N(CC)Cc1cccc(-c2ccncc2)c1`, the INHIBITION was 21.24%.
As to `Cn1c(Cn2cccn2)nnc1C1CCN(Cc2ccccc2Cl)CC1`, the INHIBITION is 15.75%.
`N#Cc1ccc(NCc2cccc(OCC3CCCO3)c2)nc1` (centres undefined): the INHIBITION is on record as 42.35%.
Regarding `CC(C)c1nnc2n1CCN(C(=O)c1cccc(C(F)(F)F)c1)C2`, the INHIBITION came out at 15.31%.
Consider `Cc1cnn(CC2CCCN2c2ncnc3sccc23)c1` (centres undefined), for which the INHIBITION was 37.87%.
For the compound `Cc1nc(CC(C)C)cc(C(=O)N2C[C@@H](CN(C)C)[C@@H](CO)C2)n1`, the INHIBITION came out at 3.46%.
In the case of `CC1=Nc2c(c(=O)[nH]n2C(C)C)C(c2ccc(F)c(F)c2)S1` (centres undefined), the INHIBITION is given as -52.59%.
`c1ccc(CN2CCNCC(Cc3cnccn3)C2)cc1` (centres undefined): the INHIBITION is recorded as 6.19%.
For `CN(CCn1cccn1)S(=O)(=O)c1cccc(Cl)c1C#N`, the INHIBITION came out at -26.2%.
As to `N#Cc1cccc(N2CC3(CCN(C(=O)c4ccncc4)C3)CC2=O)c1` (centres undefined), the INHIBITION stood at 53.77%.
Regarding `CCN1CCNC(=O)C12CCN(S(=O)(=O)c1ccc(F)cc1)CC2`, the INHIBITION is recorded as 26.55%.
On to `CCCc1nc(C(C)(C)NC(=O)C2CC(=O)N(CC3CC3)C2)no1` (centres undefined), for which the INHIBITION was found to be 71.48%.
With `CN(C)CC(=O)N1CCOC2(CCCN(c3ncccc3F)C2)C1` (centres undefined), the INHIBITION was -15.88%.
For `CC(C)c1noc(OCC(=O)N2CCCCC2C)n1` (centres undefined), the INHIBITION is reported as 17.48%.
Take `COc1cc2c(nn1)CCN(Cc1noc(CC(C)C)n1)C2`: the INHIBITION came to 65.76%.
With `CC(O)c1cccc(OCc2ccon2)c1` (centres undefined), the INHIBITION is 46.28%.
For the compound `CCn1ncc2c1CCCC2NCc1cc(C)ccc1OC` (centres undefined), the INHIBITION is -14.16%.
With `COc1cccc(-c2ccc3nc(C4CCN(C(C)=O)CC4)nn3c2)c1` the figure was -3.4%.
For `O=C1CN(C(=O)c2cc(-c3ccco3)nc3c(Cl)cccc23)CCN1`, the INHIBITION is recorded as 38.83%.
For `CCn1cnnc1C1CCN(C(=O)c2ccccc2F)CC1`, the INHIBITION is -19.35%.
As for `Cn1c(-c2ccccc2Cl)nc2cc(C(=O)NCCOCCO)cnc21`, the INHIBITION is 2.7%.
Consider `CCN(CC(=O)NCCc1nc(C)no1)Cc1ccc(Cl)cc1`, for which the INHIBITION is on record as -45.29%.
With `CC(C)c1noc(-c2ccc(NC(=O)NCC(O)C(C)C)cc2)n1` (centres undefined) the figure was -10.44%; with `COc1ccccc1-c1cc(C(F)(F)F)c2c(C)nn(CC(=O)O)c2n1`, 31.51%.
The same measure for `Cc1cc(CN(C)C2CCCN(c3cccnn3)C2)on1` (centres undefined): 13.35%.
As for `Cc1nc(NCC(O)CN2CCCCCC2)c2c(C)noc2n1` (centres undefined), the INHIBITION was 30.87%.
Take `CCCN(CCc1ccccn1)C(=O)CCc1cnn(C)c1`: the INHIBITION came to -46.85%.
On to `Cc1nccnc1CCC1COCCN1C(=O)CCc1c(C)noc1C` (centres undefined), for which the INHIBITION is given as -12.6%.
Take `CCCN1CCCC1Cn1nc(C)cc1C` (centres undefined): the INHIBITION worked out at 60.23%.
Regarding `CCc1nc(CN2CCOC(Cn3nc(C)cc3C)C2)no1` (centres undefined), the INHIBITION was -7.73%.
As for `O=S1(=O)NCC2(CCCN(Cc3ccccn3)C2)Oc2ncccc21` (centres undefined), the INHIBITION stood at -30.35%.

The record behind these values is ChEMBL document CHEMBL4513216, “Probing the Open Global Health Chemical Diversity Library for Multistage-Active Starting Points for Next-Generation Antimalarials” (ACS Infect Dis, 2020).
